# Assay results as given in PubChem BioAssay AID686979 (National Center for Advancing Translational Sciences (NCATS), 2013).
# Where “and” joins values, the source holds several entries; their conditions need not be identical. Identical values can stand only once. Among all 420,000 compounds or so, about 50,000 (12%) were called active. About 26% were inconclusive and are not listed. Calls follow the shape of the dose curve; as a rule, active = well fitted inhibition curve with a large enough effect; inconclusive = small, poorly fitted or top-dose-only effect; inactive = flat fitted curve, though single readings scatter. This excerpt belongs to a sample that is enriched for actives.
# Assay: qHTS for Inhibitors of human tyrosyl-DNA phosphodiesterase 1 (TDP1): qHTS in cells in presence of CPT; also: nearly all actives have a fitted effect of over 55% in size
# Settings: chicken DT40 Tdp1-/-;hTDP1 cells + 20 nM CPT, ATP luminescence, 48 h; series mostly up to 46.2 µM; activity change, negative = growth inhibition: at the top concentration
# Method in brief: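 Cell growth measured by CellTiter-Glo luminescence after a minimum 48 h, 37 C compound exposure with 20 nM CPT in Tdp1-knockout DT40 cells stably expressing hTDP1, seeded 400/well; qHTS titration format.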
# % is scaled to controls: 0 for no effect and ±100 for the full control effect; potency is read from the fitted curve at half-maximal effect.
Compound,"activity change, negative = growth inhibition",Potency
COc1ccc(-c2cc(C(F)(F)F)n3nc(-c4ccccc4)cc3n2)cc1OC,–,10.3 µM (active)
O=C(CSc1ncn[nH]1)Nc1nc2c(F)c(F)c(F)cc2s1,-10.6% (inactive),–
O=C(CCc1ccccc1)NNC(=O)COc1ccc(Cl)cc1,7.55% (inactive),–
CCCN(CCC)CCNC(=O)c1ccc2c(c1)NC(=O)C(CS(=O)(=O)Cc1cccc(Br)c1)N2 (stereo not given),-21.3% (inactive),–
O=C(NCc1ccccc1)C1c2ccccc2OCC(=O)N1C1CC1 (stereo not given),-1.85% (inactive),–
N#C/C(=C\c1cccnc1)C(=O)Nc1ccc(SC(F)F)cc1,-28.9% (inactive),–
CC(=O)c1ccccc1OCc1ccc(C(=O)c2ccccc2)cc1,–,16.4 µM (active)
CC1CCCC(NC(=O)COC(=O)c2ccccc2C(=O)N(C)C2CCCCC2)C1C (stereo not given),–,23.1 µM (active)
CCOc1cc(NC(=O)c2ccccc2C(=O)O)c(OCC)cc1NC(=O)c1ccccc1F,-11.2% (inactive),–
N#Cc1cc([N+](=O)[O-])ccc1NC(=O)COC(=O)c1cnccn1,-21.5% (inactive),–
O=S(=O)(Nc1cccc(-n2cnnn2)c1)c1cnc(Cl)c(Cl)c1,-19.4% (inactive),–
O=C(CSc1nc2ccccc2c(=O)n1-c1ccc(F)cc1)NC1CC1,-14.4% (inactive),–
O=C(OCc1cc(=O)n2nc(C3CC3)sc2n1)c1ccccc1Cl,-26.1% (inactive),–
O=c1oc2ccccc2c(NC2CCCCC2)c1NS(=O)(=O)c1ccc(Cl)cc1,-23.5% (inactive),–
CCCCC(=O)NCc1ccc(F)cc1,7.38% (inactive),–
CC(=O)Nc1cccc(Nc2nc(-c3cccs3)nc3ccccc23)c1,–,16.4 µM (active)
Cn1cc(S(=O)(=O)N2CCC(Cc3ccccc3)CC2)c(=O)n(C)c1=O,-4.97% (inactive),–
Cc1cc(=O)n2nc(N3CCCC(C(=O)NCc4ccc(Cl)cc4)C3)sc2n1 (stereo not given),-8.25% (inactive),–
CCOC(=O)CNC(=O)c1nn(-c2cccc(OC)c2)c(=O)c2ccccc12,4.95% (inactive),–
CN(Cc1ccccc1)C(=O)c1cn(C)c2ccc(S(=O)(=O)N(C)C3CCCCC3)cc2c1=O,-20% (inactive),–
CCOc1ccc2nc(N3CCCC(C(=O)Nc4cc(C)ccc4C)C3)sc2c1 (stereo not given),–,23.1 µM (active)
CC(C)c1ccc(S(=O)(=O)N2CCC3(CC2)OCCO3)cc1,-2.81% (inactive),–
COc1ccc(C(=O)Nc2ccc(C(=O)NCC3CCCO3)cc2)c(OC)c1OC (stereo not given),0.208% (inactive),–
Cc1ccc(CC(=O)Nc2ccc(OC(F)F)c(Cl)c2)cc1C,-0.622% (inactive),–
O=C(O)CSCC(=O)Nc1ccc(C(F)(F)F)cc1,17.9% (inactive),–

Compound,"activity change, negative = growth inhibition",Potency
CCc1ccc(N2C(=O)CN(S(=O)(=O)CC)CC2(C)C(=O)NC2CCCCC2)cc1 (stereo not given),-10.8% (inactive),–
Cc1cc(N2CCN(C)CC2)nc2ccc(NC(=S)N3CCOCC3)cc12,9.63% (inactive),–
CC(C)c1nc(SCC(=O)NC(=O)NC(C)(C)C)n[nH]1,-1.92% (inactive),–
Cc1nc2c(C(=O)NCc3ccc4c(c3)OCO4)c[nH]n2c(=O)c1Cc1ccccc1F,-16.8% (inactive),–
O=C1CCNCCN1[C@H](CO)Cc1ccccc1,0.73% (inactive),–
COc1ccc(CCNC(=O)CSc2nnc(CNC(=O)c3cccs3)o2)cc1OC,-3.57% (inactive),–
Cc1cc(S(=O)(=O)N2CCOCC2)ccc1OCC(=O)Nc1cccc(C(F)(F)F)c1,-10.3% (inactive),–
Cc1nc2ccc(C(=O)O)cc2[nH]1,3.42% (inactive),–
CCCCn1c(N)c(N(CC)C(=O)c2ccc(N(C)S(=O)(=O)c3ccc(C)cc3)cc2)c(=O)[nH]c1=O,3.11% (inactive),–
Cn1c(SCC(=O)NC2CCCCC2)nnc1-c1cc2ccccc2o1,-15.6% (inactive),–
O=c1[nH]cnc(O)c1C(c1ccc(F)cc1)c1c(O)nc[nH]c1=O,6.39% (inactive),–
Cc1cc2c(cc1C)NC1(C[C@H]3CCC(=O)N4CC[C@@H](C1)[C@@H]34)C(=NC(C)(C)CC(C)(C)C)N2 (stereo not given in full),–,20.6 µM (active)
CCC(C)N1CC(=O)N2Cc3[nH]c4ccccc4c3C[C@H]2C1=O (stereo not given in full),-2.41% (inactive),–
O=C1OC(c2ccc(Cl)cc2)=N/C1=C\c1cccnc1,-25.1% (inactive),–
COc1ccc(NC(=O)COC(=O)c2ccc(NS(=O)(=O)/C=C/c3ccccc3)cc2)cc1,15.2% (inactive),–
COc1ccc(S(=O)(=O)NC(C)C(=O)N2CCCCCC2)cc1 (stereo not given),–,inactive
COc1ccc(S(=O)(=O)N2CCC(C(=O)N3CCCC3)CC2)cc1C,-14.2% (inactive),–
O=C(COc1ccc2c(c1)CCC2)N1CCN(c2ccc(F)cc2)CC1,10.3% (inactive),–
Cc1ccc(Cc2nnc(SCC(=O)Nc3ccccc3C)[nH]c2=O)cc1,-17.9% (inactive),–
O=C(O)c1ccc(NN=CC2=C(N3CCOCC3)/C(=C/c3ccccc3)CC2)cc1,–,1.46 µM (active)
COc1ccc(Cn2c(-c3ccc(Cl)cc3)c[n+]3ccccc23)cc1,–,1.84 µM (active)
O=C(NCc1ccccn1)C1CCN(S(=O)(=O)c2ccc(Br)cc2)CC1,-7.15% (inactive),–
Cc1ccn2c(=O)nc(SCC(=O)NCc3ccc(F)cc3)nc2c1,-2.41% (inactive),–
COc1ccccc1C(=O)COC(=O)COc1ccc(C#N)cc1,5.69% (inactive),–
COc1ccc(C(=O)COC(=O)CNC(=O)c2cccs2)cc1Br,6.66% (inactive),–

Compound,"activity change, negative = growth inhibition",Potency
CC(OC(=O)c1ccc(NC(=O)CC#N)cc1)C(=O)Nc1ccc(S(=O)(=O)N2CCCC2)cc1 (stereo not given),-20% (inactive),–
COc1ccc(NC(=O)CSc2nc(SC)ns2)c(OC)c1,-12.7% (inactive),–
O=C(CCN1C(=O)c2ccccc2C1=O)Nc1cccc(F)c1,-3.34% (inactive),–
N#Cc1ccc(-c2nc3c(Cl)cc(C(F)(F)F)cn3c2Cc2ccccc2C(F)(F)F)cc1,-1.15% (inactive),–
COc1cccc(NC(=O)CSc2nnc(Cc3ccc(OC)c(OC)c3)o2)c1,0.397% (inactive),–
COc1ccc(OCC(=O)Nc2nnc(-c3ccco3)s2)cc1,14.6% (inactive),–
CCOC(=O)N1CCN(S(=O)(=O)c2ccc(C(=O)Nc3ccc(F)cc3F)cc2)CC1,–,2.59 µM (active)
COc1cc(Cl)c(C)cc1NC(=O)CSc1nnc(CN2CCCC2)o1,-20.8% (inactive),–
Cc1cnc(C(=O)OCc2c(C)cc(C(C)(C)C)cc2C)cn1,-21.7% (inactive),–
Cc1ccc(-n2nc(C)c(C(=O)O)c2-n2cccc2)cc1,-5.51% (inactive),–
O=C(COC(=O)/C=C/c1ccc(Br)o1)Nc1cccc(S(=O)(=O)N2CCOCC2)c1,2.67% (inactive),–
CCOC(=O)c1[nH]ncc1CN1CCCC(C(=O)c2ccc(OC)cc2C)C1 (stereo not given),9.78% (inactive),–
Cc1cccc(NC(=O)c2ccc([N+](=O)[O-])o2)c1,–,16.4 µM (active)
CCCCCc1c(-c2cccc(Br)c2)ncn1CCc1ccccc1OC,–,11.6 µM (active)
O=S(=O)(c1ccc(Br)c2ccccc12)N1CCOCC1,5.94% (inactive),–
O=C(NC1CCN(C(=S)Nc2ccc(Cl)cc2)CC1)C1CCCCC1,-0.741% (inactive),–
Cc1ccc(S(=O)(=O)N2CCN(c3ncnc4ccccc34)CC2)cc1,–,461 nM (active) and 1.58 µM (active)
CC(=O)Nc1ccc(S(=O)(=O)Oc2ccc(Br)cc2C(=S)N2CCOCC2)cc1,-28.2% (inactive),–
COc1ccc(NC(=O)CCNS(=O)(=O)c2ccc3c(c2)c(=O)n(C)c(=O)n3C)cc1OC,1.91% (inactive),–
CCOc1ccccc1CNC(=O)c1ccc2c(c1)nc1n2CCC(C)C1 (stereo not given),-1.2% (inactive),–
O=C(CSc1ccc(-c2ccc(Br)cc2)nn1)NCC1CCCO1 (stereo not given),-19.8% (inactive),–
COc1ccc(Cl)cc1NC(=O)COc1ccc2c(c1)OCO2,4.49% (inactive),–
Cc1ccc(S(=O)(=O)Nc2ccccc2CNc2c(C)n(C)n(-c3ccccc3)c2=O)cc1,0.158% (inactive),–
CCC(C)C(N=C1NS(=O)(=O)c2ccccc21)C(=O)N1CCC(C)CC1 (stereo not given),-14.9% (inactive),–
CCOc1ccc(C(CC(=O)O)NC(=O)C23CC4CC(CC(C4)C2)C3)cc1OC (stereo not given),-3.54% (inactive),–

Compound,"activity change, negative = growth inhibition",Potency
Cc1nn(Cc2ccc(F)cc2)c(C)c1NC(=O)c1noc2c1CCc1ccccc1-2,–,25.9 µM (active) and 4.61 µM (active)
O=C(NN=Cc1ccccc1)c1ccccc1,-5.88% (inactive),–
CCC(C)N1C(=S)SC(C)(C)C1N(O)C(=O)NC1CCCCC1 (stereo not given),-24.1% (inactive),–
Cc1c(OC(C)C(=O)N[C@@H](Cc2ccccc2)C(=O)O)ccc2c3c(c(=O)oc12)CCCC3 (stereo not given in full),2.76% (inactive),–
Oc1ccc(/C=N/NC2=NCCCCC2)c(O)c1,1.13% (inactive),–
CSCCC(NC(=O)COc1ccccc1)C(=O)N1CCN(c2cccc(C(F)(F)F)c2)CC1 (stereo not given),–,16.4 µM (active)
O=c1cc(O)c(-c2cccc(C(F)(F)F)c2)c(Cl)[nH]1,-0.16% (inactive),–
CCOC(=O)c1c(C)[nH]c(C(=O)NCCN2CCOCC2)c1C,-2.98% (inactive),–
NS(=O)(=O)c1ccc(Nc2nc(-c3ccccc3)cs2)cc1,-14.1% (inactive),–
Cc1ccc(S(=O)(=O)N2CCN(C(=O)c3ccc(-n4cncn4)c([N+](=O)[O-])c3)CC2)cc1,-28.2% (inactive),–
CCCCNC(=O)C[C@@H]1C[C@@]2(C(=O)OCC)CCC=C2N(Cc2cccc3ccccc23)C1=O,–,16.4 µM (active)
O=C(COC(=O)COc1cc(Cl)c(Cl)cc1Cl)NC1CC1,-17.8% (inactive),–
O=S(=O)(NC1CC2CCC1C2)c1ccc(Cl)cc1 (stereo not given),-19.1% (inactive),–
COc1cccc2c1CCC(NC(C)=O)C2=O (stereo not given),-24% (inactive),–
Cc1cc(/C=N/n2cnnc2)c(C)n1-c1cccc(C(=O)O)c1,-0.903% (inactive),–
Cc1cc(C(C)(C)C)oc1C(=O)N(CC(=O)NC1CCCC1)Cc1ccc(Cl)cc1,–,9.2 µM (active)
CC(=O)O[C@H]1CC[C@@]2(C)C(=CC[C@@H]3[C@@H]2CC[C@]2(C)C(c4cccnc4)=CC[C@@H]32)C1,-11.4% (inactive),–
CN(C)S(=O)(=O)c1cccc(NC(=O)COC(=O)C2(c3ccccc3F)CCCC2)c1,–,18.4 µM (active)
N#Cc1ccc(-c2cccs2)nc1SCc1ccc(Br)cc1,-26.8% (inactive),–
Cc1nc(COc2cccc(Cl)c2)sc1C(=O)/C=C/N(C)C,-0.0849% (inactive),–
CN(C)c1ccc(/C=C/C(=O)c2ccc(C(C)(C)C)cc2)cc1[N+](=O)[O-],–,23.1 µM (active)
COC(C[C@@H](O)C[C@H](O)[C@H](C)OCc1ccccc1)OC,-2.51% (inactive),–
COc1ccccc1OCCOc1ccc(/C=N/n2cnnc2)cc1,-3.17% (inactive),–
CCN(CC)c1ccc(/C=C/c2c(C)cnc3ccc(C)cc23)cc1,–,11.2 µM (active)
CC(C)OCCCNC(=O)CNC(=O)c1cccs1,3.22% (inactive),–
